# Source: PubChem BioAssay
# miR-21 reporter = qHTS Assay for Modulators of miRNAs and/orActivators of miR-21; 340,000 tested, under 10 active; HeLa miR-21 FLuc reporter, luciferase, 48 h; Potency, µM (top dose mostly 38.3 µM), inactives show at the highest dose activity change, positive = activation, hits mostly activators; AID 2288, 2010;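 note: % of control where 0% means no effect; miR-21 action dims this reporter so a rising signal means less miR-21 action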
#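 HeLa cells stably expressing CMV-driven firefly luciferase with a downstream miR-21 binding sequence, endogenously expressing miR-21, were treated with titrations (up to about 40uM final) for 48 hours at 37 degree Celsius. Luciferase luminescence was read after lysis.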
# Anesthetic bind = qHTS Assay for Identification of Novel General Anesthetics; Potency, µM (highest dose often 77.5 µM), without a hit: at the highest dose activity change, negative = displacement, actives largely listed as inhibitors; 350,000 compounds, 0.074% hits; AID 485281, 2010; Ferritin light chain (Equus caballus), P02791; apoferritin/1-aminoanthracene competitive binding, fluorescence; note: potency is the fitted concentration of half-maximal effect; % is set by controls: 0 for no effect and ±100 for the full control effect; nearly all actives have a fitted effect of over 20% in size
# Target sequence (P02791 2-175 limits assumed): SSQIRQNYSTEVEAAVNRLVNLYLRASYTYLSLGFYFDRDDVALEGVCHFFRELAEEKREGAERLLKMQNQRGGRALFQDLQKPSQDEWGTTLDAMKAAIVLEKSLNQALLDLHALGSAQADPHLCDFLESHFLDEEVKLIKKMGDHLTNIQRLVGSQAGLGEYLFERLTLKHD
#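 Read-out: endpoint 1-AMA fluorescence, excitation 380 nm and emission 535 nm, after compounds sit 10 min at room temperature with 10 uM horse-spleen apoferritin in 50% saturated 1-AMA/PBS. Values come from four-parameter Hill fits.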
# LDHA block = qHTS assay for inhibitors of human lactate dehydrogenase | L-lactate dehydrogenase A chain (Homo sapiens), P00338 | activity change, % (values are at about 110 or 230 µM) | 480,000 compounds, 0.15% hits | purified LDHA, NADH/diaphorase-resazurin fluorescence; active compounds read low; in the data active = activity change below about -30%; inconclusive = mostly about -25% to -30%;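 note: plate controls were DMSO wells for no effect and wells without enzyme for full effect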
#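 Resorufin fluorescence (ex540/em590), read at 0 and 20 min after diaphorase/resazurin addition, reports the NADH left after a 5 min room-temperature reaction of 2 nM human LDH5 with 0.06 mM NADH and 0.2 mM pyruvate.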
# Active calls of the source: *; ? = inconclusive; . = no result shown; ! = not confirmed by another sample. Most compounds without a hit are left out; they make up all but 0.2% or so of the library. Unless noted, calls come from the whole dose curve; as a rule, active = well fitted curve in the direction sought with a large enough effect; inconclusive = small, poorly fitted or top-dose-only effect, or another doubt; inactive = no such curve, though single readings can be large; an effect the other way counts as inactive or inconclusive.
SMILES,miR-21 reporter,Anesthetic bind,LDHA block
Cc1ccc(S(=O)(=O)/N=C2/NC(=O)/C(=C/c3cc([N+](=O)[O-])ccc3O)S2)cc1,-1%,-16%,-51*
COc1cccc(NC(=O)C(=O)c2c(C)[nH]c3ccccc23)c1,.,.,2
O=C(Nc1ccc(NC(=O)c2ccc(Cl)cc2Cl)cc1)c1ccc2c(c1)OCO2,1%,30%,-1
COc1ccc(CNC(=O)CCc2c[nH]c3ccccc23)cc1,0%,-5%,-12
COc1cc(/C=C2\S/C(=N/S(=O)(=O)c3ccc(C)cc3)NC2=O)c([N+](=O)[O-])cc1OC,-51%,60%,0
CC(=O)Oc1ccc2cc(-c3ccccc3)c(=O)oc2c1,-39%,204%,-31*!
Cc1ccc(CCC(=O)Nc2cnc3ccccc3c2)cc1,.,.,-7
Cc1ccc(-c2ccc(=O)n(CC(=O)NCCc3ccc(Cl)cc3)n2)cc1,0%,?,1
O=C(CSc1ncnc2nc[nH]c12)Nc1cc(Cl)ccc1Cl,.,.,-38*
Cc1cccc(NC(=O)Nc2nnc([C@@H]3C[C@H](O)[C@@H](CO)O3)s2)c1,.,.,-14
O=C(Cn1nc(-c2ccccc2)ccc1=O)NCc1ccc(F)cc1,-20%,?,-6
CCCC(=O)N1N=C(c2cccc(NS(C)(=O)=O)c2)CC1c1cccc(F)c1 (centres undefined),.,.,11
O=C(O)c1ccc(-c2cccc3ccccc23)s1,.,.,4
O=C(Cn1nc(-c2ccc(Cl)cc2)ccc1=O)NCCc1ccccc1,1%,7.9µM*,3
O=C(Cc1c[nH]c2ccccc12)N1CCN(S(=O)(=O)c2cc(F)ccc2F)CC1,.,.,-37*
O=C(Cc1c[nH]c2ccccc12)N1CCN(S(=O)(=O)c2cccc(F)c2)CC1,.,.,-1
COc1cc(C2C3CCCCC3(O)CCN2Cc2ccccc2Cl)ccc1O (centres undefined),.,.,9
COCCn1c2c(c(=O)[nH]c1=O)C(c1cccc(Cl)c1)C1=C(N2)c2ccccc2C1=O (centres undefined),.,.,14
C[N+](C)(C)c1ccc(/C=C2\C=Cc3ccccc32)cc1,.,.,-24
CC(NC(=O)COC(=O)Cc1ccsc1)C1CC2CCC1C2 (centres undefined),-15%,16µM*,-2
O=C(OCC(=O)N1CCOCC1)c1ccc2ccccc2n1,.,.,4
O=C(Nc1ccc(C2=NCCN2)cc1)c1ccc(C(=O)Nc2ccc(C3=NCCN3)cc2)c(Cl)c1,7%,2%,-33*
O=[N+]([O-])c1ccccc1S(=O)(=O)NC1CCCCCCC1,5%,?,-18
O=C(Cn1cc(/C=C2\NC(=O)N(Cc3ccccc3Cl)C2=O)c2ccccc21)N1CCOCC1,.,.,5
Cc1ccccc1CN1CCN(Cc2ccccc2C(F)(F)F)CC1,-4%,63%,-39*
SMILES,miR-21 reporter,Anesthetic bind,LDHA block
Cc1cc(F)ccc1NS(=O)(=O)c1ccc(-c2cnc(C3CC3)o2)cc1,.,.,30
CCCn1cnc2nc(CSc3ccccc3NC(=O)c3ccccc3C)cc(=O)n21,.,.,0
CCC(C)c1ccc(NC(=O)CSc2nncn2N)cc1 (centres undefined),-35%,?,-2
O=C(c1cccs1)N1CCC(C(=O)N2CCN(Cc3ccc4c(c3)OCO4)CC2)CC1,0%,-8%,1
COc1ccc(-c2cc(=O)c3cc(OC(=O)C(C)C)ccc3o2)cc1,.,.,12
O=C1C(=Cc2cn(-c3ccccc3)nc2-c2ccc(OCc3ccccc3F)cc2)SC(=S)N1CCS(=O)(=O)O,.,.,-34*
COc1cc(C#N)ccc1OC(=O)c1oc2ccccc2c1C,.,.,10
CCn1nc(C(=O)Nc2nc(-c3ccc(NC(C)=O)cc3)cs2)c2ccccc2c1=O,.,.,-31*
Cc1ccc(C(=O)NC2CCCc3ccccc32)c(C)c1 (centres undefined),.,.,1
O=C(Nc1cccc(C(=O)Nc2ccc(S(=O)(=O)O)c3cc(S(=O)(=O)O)cc(S(=O)(=O)O)c23)c1)Nc1cccc(C(=O)Nc2ccc(S(=O)(=O)O)c3cc(S(=O)(=O)O)cc(S(=O)(=O)O)c23)c1,.,-12%,-112*
COc1cccc(-c2nc(CS(=O)(=O)CC(=O)NCc3cccnc3)c(C)o2)c1,.,.,-34*
COCCn1c(SCC(=O)c2ccc3c(c2)CCC3)nnc1-c1ccc(Cl)cc1,.,.,3
COc1ccc(C(=O)Nc2ccc(NS(=O)(=O)c3ccc4c(c3)OCCCO4)cc2)cc1,.,.,-5
CN(C)C(=O)CCS(=O)(=O)Cc1coc(-c2ccc(F)cc2)n1,.,.,-34*
Cc1ccc(N(Cc2ccco2)C(=O)CCc2ncc(-c3c(F)cccc3F)o2)cc1,.,.,-1
NC(=O)COc1cccc(C2CC(=O)Nc3nc(N4CCCCC4)sc32)c1 (centres undefined),.,.,100
CCC(CO)NS(=O)(=O)c1cc(C)c(Br)cc1Cl (centres undefined),.,.,6
Cc1cc(C)c(C)c(OCC(=O)N2CCCCCC2)c1,-12%,20µM*,-2
Cc1ccc(-c2csc(NC(=O)C3CCN(S(=O)(=O)c4cccs4)CC3)n2)cc1,27%,6%,-3
c1ccc(CCNc2nc3ccccc3s2)cc1,-30%,13µM*,-9
CC(C(=O)N(C)CC(=O)Nc1ccccc1C(F)(F)F)N(C)Cc1cccc(F)c1 (centres undefined),.,.,35
CC(=O)Oc1ccc(-c2cc3ccc(OC(C)=O)cc3oc2=O)cc1,.,.,-9
CCCCC(=O)N/N=C/c1ccc(-c2ccc([N+](=O)[O-])cc2)o1,-3%,?,-14
Cc1cc(C)cc(OCC(=O)N2CCCCCC2)c1,-11%,?,-4
COc1ccc(CNc2nc3ccccc3s2)cc1OC,-19%,-12%,-3
SMILES,miR-21 reporter,Anesthetic bind,LDHA block
CCc1nc2ncc(C#N)c(N)n2n1,.,.,6
CC(C)(C)C(=O)NC(NC(=O)C(C)(C)C)c1ccc(F)cc1,.,.,-6
COc1ccc(-c2nc(CS(=O)(=O)CC(=O)NCc3cccnc3)c(C)o2)cc1,.,.,2
COC(=O)C(C)(C)NC(=O)c1ccc2c(c1)NC(=O)CS2,.,.,-4
Cc1ccc(-c2cc(C(F)F)n3ncc(C#N)c3n2)cc1,.,.,-1
COc1ccc(NC(=O)c2c(NC(=O)COc3ccccc3)sc3c2CCC(C(C)(C)C)C3)cc1 (centres undefined),-4%,-6%,-8
Cn1c(CC(=O)Nc2ccccc2)nnc1SCC(=O)c1ccc(C#N)cc1,.,.,4
O=C(O)Cc1cc(Cl)c2c(c1)OCCCO2,.,.,1
O=C(Nc1ccc(F)c(F)c1F)C12CC3CC(CC(Cl)(C3)C1)C2,.,.,-4
O=C1CCCCCCC1Sc1ccccc1[N+](=O)[O-] (centres undefined),-1%,7.9µM*,-1
CCCCNC(=O)C12CC3CC(C1)CC(c1ccccc1)(C3)C2,.,.,11
Cc1[nH]c2ccccc2c1N=Nc1cc(C(=O)O)cc(C(=O)O)c1,0%,-24%,-34*
CCOc1ccc2ncc(C#N)c(Nc3cc(OC)c(OC)c(OC)c3)c2c1,.,.,15
CCCCNC(=O)COc1c(Cl)cc(Cl)c2ccc(C)nc12,.,.,22
COc1ccc(-c2cc(=O)c3cc(OC(=O)C(C)(C)C)ccc3o2)cc1,.,.,-32*
CCOC(=O)c1c(C)sc2c1OC(N)=C(C#N)C21C(=O)N(Cc2ccccc2F)c2ccccc21 (centres undefined),.,.,-1
